Screens as filed in PubChem.
G9a inh = G9a (human) methyltransferase inhibition | Q96KQ7 | G9a H3K9 monomethylation, AlphaScreen, 2 h | Potency, µM (top dose mostly 102 µM), without a hit: at the highest dose activity, negative = inhibition, most hits filed as inhibitors | 8.8% of 350,000 active | AID 504332; note: % is set by controls: 0 for no effect and ±100 for the full control effect; nearly all actives have a fitted effect of over 75% in size
Target sequence (Q96KQ7 913-1193 limits assumed): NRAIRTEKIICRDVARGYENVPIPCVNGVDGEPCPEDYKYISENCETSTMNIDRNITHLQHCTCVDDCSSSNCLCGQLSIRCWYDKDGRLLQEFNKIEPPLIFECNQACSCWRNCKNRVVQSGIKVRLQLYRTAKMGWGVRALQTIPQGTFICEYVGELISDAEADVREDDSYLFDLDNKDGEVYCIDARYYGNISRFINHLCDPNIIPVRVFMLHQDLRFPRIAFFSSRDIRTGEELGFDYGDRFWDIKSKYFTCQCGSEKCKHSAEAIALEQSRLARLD
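Quantitative HTS format: methyltransferase activity on a biotin-tagged H3K9 peptide is measured by AlphaScreen, using a rabbit anti-monomethyl-H3K9 antibody with streptavidin donor and anti-IgG acceptor beads. Final levels are 20 nM enzyme, 500 nM peptide, 20 uM SAM; 2 h RT.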
L3MBTL1 inh = inhibitors of human L3MBTL1; AlphaScreen L3MBTL1–H3K9me1 peptide binding; Potency, µM (titrated, usually from 57.1 µM), without a hit: at the highest dose activity, negative = inhibition, most hits filed as inhibitors; 0.66% of 230,000 active; AID 485360; note: % is set by controls: 0 for no effect and ±100 for the full control effect; nearly all actives have a fitted effect of over 60% in size
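AlphaScreen assay: L3MBTL1 (50 nM final) was preincubated 30 min at room temperature with biotinylated H3(1-15)K9me1 peptide (75 nM final), then 30 min with library compounds; streptavidin donor and nickel chelate acceptor beads (10 ug/mL final) added, 30 min dark.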
HP1b binding inh = blocks HP1-beta chromodomain binding to methylated histone tails; 0.56% of 390,000 active; P83916; Potency, µM (highest dose often 114 µM), without a hit: at the top dose activity change, negative = inhibition, most hits filed as inhibitors; AlphaScreen HP1-beta / biotin-H3K9me3 peptide binding; note: nearly all actives have a fitted effect of over 70% in size
Target sequence (P83916 whole entry, looked up): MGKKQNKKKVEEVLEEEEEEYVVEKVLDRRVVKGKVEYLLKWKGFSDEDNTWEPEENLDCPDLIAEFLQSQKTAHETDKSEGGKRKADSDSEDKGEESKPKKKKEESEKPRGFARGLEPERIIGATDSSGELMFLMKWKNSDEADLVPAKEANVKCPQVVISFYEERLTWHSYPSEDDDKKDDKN
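Compound inhibition of the preformed complex between 50 nM HP1-beta and 50 nM biotinylated H3K9me3 peptide was read by AlphaScreen. Buffer was PBS pH 7.4 with 0.01% Tween-20. Incubations ran 30 min at room temperature, with 10 ug/mL donor/acceptor beads.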
BAZ2B block = BAZ2B (human) inhibition; AlphaScreen BAZ2B-H3K14Ac peptide displacement; Potency, µM (titrated, usually from 114 µM), for the others: at the top dose activity change, negative = inhibition, hits mostly inhibitors; 4.4% of 360,000 active; AID 504333; note: % is set by controls: 0 for no effect and ±100 for the full control effect; nearly all actives have a fitted effect of over 60% in size
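AlphaScreen displacement: compounds (up to 110uM) incubated 30 min at room temperature with a preformed 50 nM BAZ2B/50 nM biotinylated H3K14Ac peptide complex in PBS pH 7.4 with Tween-20. Donor and acceptor beads at 10 ug/mL final added, 20 min light-protected before reading.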
JMJD2A Tudor inh = inhibitors of human JMJD2A Tudor domain; AlphaScreen JMJD2A-Tudor / H3K4me3 peptide binding; Potency, µM (titrated, usually from 114 µM), inactives show top-dose activity change, negative = inhibition, hits mostly inhibitors; O75164; 4.4% of 390,000 active; AID 504339; note: % is set by controls: 0 for no effect and ±100 for the full control effect; nearly all actives have a fitted effect of over 50% in size
Sfp inh = blocks B. subtilis Sfp PPTase activity. 3.5% of 310,000 active. Potency, µM, for the others: largest response in the series, negative = inhibition, actives largely listed as inhibitors. AID 1490. Biochemical Sfp PPTase activity, qHTS;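 note: the enzyme is Sfp with the accession as filed and its product quenches rhodamine fluorescence; 0% = enzyme reaction without inhibitor and -100% = no enzyme wells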
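With Hepes-Na pH 7.6 buffer containing 10 mM MgCl2, Sfp (15 nM) modified BHQ-2-YbbR (12.5 uM) using rhodamine-CoA (5 uM). Two reads 30 minutes apart at 525/598 nm yielded each well's rate.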
* hit, by the source's call; ? = inconclusive; . = no result shown; [ ] = remark or other dose. Shown are actives, neighbours in structure and some others; about 12% of the full set was active somewhere. Calls come from the whole dose curve; as a rule, active = well fitted curve in the direction sought with a large enough effect; inconclusive = small, poorly fitted or top-dose-only effect, or another doubt; inactive = no such curve, though single readings can be large; an effect the other way counts as inactive or inconclusive. Potency is the fitted concentration of half-maximal effect.

SMILES	G9a inh	L3MBTL1 inh	HP1b binding inh	BAZ2B block	JMJD2A Tudor inh	Sfp inh
CCC(C)(C)NC(=O)C(c1ccc(OC)cc1)N(Cc1cccs1)C(=O)CCC(=O)Nc1cc(C)on1 (stereo unspecified)	12.8%[59 µM]	?	3.2%	7.7%	-16.1%	-9.0%
Cc1nc2cc(C(=O)O)ccc2n1-c1ccc(C(C)C)cc1	15.8µM*	.	-6.3%	?	-27.2%	.
CN(CC(CC(=O)Nc1nncs1)c1ccccc1)S(=O)(=O)c1ccc(Br)cc1 (stereo unspecified)	?	-3.1%	16.8%	-30.0%	-35.0%	4.0%
CC(=O)c1ccc(-n2c(CCC(=O)O)ccc2-c2ccc(C)cc2)cc1	22.2%[2.33 µM]	.	-14.9%	-38.5%	?	3.9%
Cc1csc(CNc2ncnc3cc(-c4ccc5c(c4)OCO5)ccc23)n1	.	.	.	.	56.2µM*	.
O=c1c2ccccc2nc2c3ccccc3c(NCc3cccnc3)nn12	6.7%	?	49.0%	-1.7%	-2.7%	-2.4%
O=C(CN1CCN(S(=O)(=O)c2ccc(F)cc2)CC1)c1ccc(O)c(O)c1	20µM*	.	18.0%	?	?	17.8µM*
Cn1c(-c2ccc3c(c2)OCO3)cnc1NC(=O)CCC(=O)NCCc1ccccc1	-21.0%	-14.9%	-18.2%	?	56.2µM*	-3.4%
COc1ccc(C2Nc3ccccc3C(=O)N2Cc2ccccc2)cc1COc1cccc(C)c1 (stereo unspecified)	.	.	.	.	-12.2%	.
O=C(Cn1cnc([N+](=O)[O-])c1)Nc1ccccc1C(F)(F)F	.	11.4%	22.7%	16.3%	?	2.5%
O=C(Nc1nnc(-c2ccccc2F)s1)C1CCCO1 (stereo unspecified)	?	-20.1%	-12.5%	-0.1%	-32.6%	-20.0%
COc1ccc(CN(C)C(=O)Cn2cc(C)c(=O)[nH]c2=O)cc1OC	.	.	29.3%	.	79.4µM*	.
Cc1cc(C)cc(N=Cc2[nH]c3ccc(Br)c(Cl)c3c2O)c1	12.6µM*	2.8%	?	?	?	-9.6%
Cc1ccc(-n2c(-c3cc(-c4ccco4)[nH]n3)n[nH]c2=S)c(Br)c1	5.62µM*	.	-2.8%	?	-22.9%	50.1µM*
O=C(CNC(=O)c1ccccc1)NCC(=O)OCC(=O)c1cccc2ccccc12	.	.	22.7%[57 µM]	.	-12.3%[57.1 µM]	.
CC(=O)C1=C(C)Nc2ncnn2C1c1ccccc1 (stereo unspecified)	55.9%	.	39.1%	5.6%	-2.1%	6.5%
CN(C)c1ccc(/C=N/N2CCN(Cc3ccccc3Cl)CC2)cc1	?	1.4%	?	50.1µM*	31.6µM*	-5.2%
O=S(=O)(c1ccc(Cl)cc1)c1nnn2c1nc(NCc1ccccc1)c1sccc12	1.7%[59 µM]	.	33.4%	0.5%	-4.4%	.
Cc1ccsc1C(=O)OCC(=O)NC1CCCC1	-3.4%[59 µM]	-0.4%	28.9%	0.7%	-6.8%	.
COc1ccccc1NC(=O)NCc1cccn1Cc1ccccc1	-47.6%[59 µM]	.	-19.3%	-33.9%	-34.9%	.
O=C(O)c1cccnc1SCc1ccccc1Cl	.	10.7%	44.5%	-7.1%	1.0%	-2.6%
O=C(O)c1cccc(N2C(=O)c3ccc(C(=O)c4cccc([N+](=O)[O-])c4)cc3C2=O)c1	56.2µM*	.	34.8%	-17.6%	-14.0%	-3.0%
CCc1ccc(OCC(=O)Nc2ccc(S(=O)(=O)N3CCOCC3)cc2)cc1	?	-2.0%	28.6%	5.9%	-9.7%	.
CC(=O)OCC(CO)OC(C)=O (stereo unspecified) (tested in a mixture with another compound)	.	.	.	.	.	0.2%
NC(=O)NNc1ccccc1	-19.4%[59 µM]	.	.	.	.	11.0%
SMILES	G9a inh	L3MBTL1 inh	HP1b binding inh	BAZ2B block	JMJD2A Tudor inh	Sfp inh
O=C(COc1ccc(Br)cc1)N/N=C1/SCC(=O)N1Cc1ccco1	-43.6%	-14.0%	?	?	15.8µM*	-2.1%
CCSc1nc2c(c(=O)[nH]c(=O)n2C)n1C/C=C(/C)Cl	?	.	14.7%	-4.7%	-1.9%	-18.3%
CCC(CC)NC(=O)/C=C/c1ccccc1Cl	-6.6%[59 µM]	-1.8%	?	12.9%	?	5.7%
Cc1c(/C=N/NC(=O)c2cc(Br)ccc2O)c(=O)n(C)c(=O)n1C	5.1%[59 µM]	.	24.5%	4.1%	-0.7%	3.2%
O=C(Nc1ccc(Cl)c(Cl)c1)OCCNC(=O)c1ccncc1	4.0%	-3.8%	40.4%	-5.2%	7.2%	3.3%
CNC(=O)c1nnsc1S(=O)(=O)c1ccc(Cl)cc1	14.1µM*	?	-14.7%	-14.6%	1.4%	7.08µM*
COc1ccccc1NC(=S)NNC(=O)c1c(Cl)c(C)nn1C	25.1µM*	-4.0%	20.0%	-27.6%	-19.9%	3.2%
CCOC(=O)C1=CN(CC)S(=O)(=O)NC1c1cccc(OC)c1 (stereo unspecified)	.	12.2%	-2.8%	.	-19.2%	.
COc1ccc(C)cc1NC(=O)c1cc(S(=O)(=O)N2CCc3ccccc3C2)ccc1F	-3.1%[59 µM]	.	-2.0%	-0.1%	-19.0%	.
O=C(CCN1C(=O)/C(=C/C=C/c2ccccc2)SC1=S)Nc1nccs1	4.8%	-1.5%	1.5%	-3.6%	-12.3%	-2.7%
COc1ccc(Cn2nnnc2C(c2ccc(N(C)C)cc2)N2CCC(C(N)=O)CC2)cc1 (stereo unspecified)	12.6µM*	-12.2%	?	50.1µM*	?	8.5%
CCOC(=O)c1c(NC(=O)c2cc(CC(C)C)on2)sc(C(C)=O)c1C	7.94µM*	2.0%	-0.1%	-4.8%	4.8%	-12.1%
Cc1cccc2cc(C(c3nnnn3CC3CCCO3)N3CCCc4ccccc43)c(=O)[nH]c12 (stereo unspecified)	?	2.8%	5.8%	.	-35.6%	15.0%
N#Cc1ccccc1S(=O)(=O)Nc1ccc2c(c1)C(=O)OC2	-46.0%	.	40.7%	-2.6%	-9.3%	10.8%
CSc1ccc(C2C(C(=O)c3ccco3)=C(O)C(=O)N2c2nnc(SC)s2)cc1 (stereo unspecified)	?	.	10.2%	?	7.08µM*	?
COc1ccccc1NC(=O)/C=C\c1ccco1	39.8µM*	.	-1.1%	?	-31.4%	56.2µM*
COc1cc(/C=C2/C(=O)N(c3cccc(Br)c3)N=C2C)cc(OC)c1O	10µM*	.	28.2µM*	10µM*	28.2µM*	?
O=C(Nc1ccc(N2CCOCC2)c(Cl)c1)c1ccc(Br)o1	-50.3%[12.7 µM]	-7.1%	11.3%	-0.2%	-12.0%	-24.0%
